Measured values taken from PubChem BioAssay (NCI).
About 79,000 compounds went through this panel and 15% of them were active in at least one assay; those are over-represented in the sample as a whole. Calls of active or inactive are those of the source. No stated cut-off is given here; in the data, active means growth inhibition above about 70%; inactive means the rest.

Experiments:
[1] = NCI Yeast Anticancer Drug Screen. Data for the mec2-1 strain (AID 157); conditions: S. cerevisiae mec2-1 strain, active compounds read high
In short: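 Vehicle-treated cultures served as reference for growth inhibition of compound-exposed mec2-1 yeast.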

[2] = NCI Yeast Anticancer Drug Screen. Data for the rad14 strain (AID 159);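 further: 0% = growth of vehicle-treated control cultures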; conditions: S. cerevisiae rad14 strain growth inhibition, active compounds read high
In short: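 Readout: yeast growth inhibition, referenced to vehicle-only cultures. Strain bears a defined alteration in DNA damage repair.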

[3] = NCI Yeast Anticancer Drug Screen. Data for the sgs1 mgt1 strain (AID 161);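 further: 0% = growth of cultures given vehicle only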; conditions: S. cerevisiae sgs1 mgt1 strain, active compounds read high
In short: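 Read-out: growth inhibition vs vehicle controls. Cells: mutant yeast strain deficient in DNA damage repair.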

[4] = NCI Yeast Anticancer Drug Screen. Data for the CLN2oe strain (AID 163);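 further: 0% = growth of vehicle-only control cultures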; conditions: S. cerevisiae CLN2oe strain, active compounds read high
In short: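 Inhibition relative to vehicle-treated yeast is reported. Cells: strain with genetic alteration in cell-cycle control, grown with compound.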

[5] = NCI Yeast Anticancer Drug Screen. Data for the cln2 rad14 strain (AID 165);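 further: 0% = growth equal to vehicle treated cultures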; conditions: S. cerevisiae cln2 rad14 strain, active compounds read high
In short: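 Each compound was tested on cln2 rad14 yeast. Inhibition of growth was calculated against vehicle-exposed controls.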

[6] = NCI Yeast Anticancer Drug Screen. Data for the bub3 strain (AID 167); conditions: S. cerevisiae bub3 mutant strain, active compounds read high
In short: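 Part of a panel of yeast mutants defective in DNA damage repair or cell cycle regulation. Each strain is grown with compound, and inhibition is calculated relative to solvent-treated cultures.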

[7] = NCI Yeast Anticancer Drug Screen. Data for the wt2 strain (AID 169);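 further: 0% = growth of vehicle-treated yeast cultures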; conditions: S. cerevisiae wt2 strain growth inhibition, active compounds read high
In short: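 Inhibition of yeast growth was determined after compound treatment, normalised to controls receiving only vehicle.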

[8] = NCI Yeast Anticancer Drug Screen. Data for the sgs1 strain (AID 173);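 further: 0% = growth of vehicle-only control cultures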; conditions: S. cerevisiae sgs1 mutant, active compounds read high
In short: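 Screen format: yeast with repair or checkpoint alterations, compound exposure, growth read relative to vehicle.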

[9] = NCI Yeast Anticancer Drug Screen. Data for the mlh1 rad18 strain (AID 175); conditions: S. cerevisiae mlh1 rad18 strain growth inhibition, active compounds read high
In short: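 Vehicle-treated cultures served as the reference for growth inhibition in a yeast strain carrying DNA damage repair alterations exposed to each compound.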

[10] = NCI Yeast Anticancer Drug Screen. Data for the rad18 strain (AID 177); conditions: S. cerevisiae rad18 mutant growth inhibition, active compounds read high
In short: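 Test articles were incubated with altered yeast defective in DNA damage repair. Results are given as inhibition of growth versus vehicle.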

[11] = NCI Yeast Anticancer Drug Screen. Data for the rad52 strain (AID 147);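 further: 0% = growth of vehicle-treated control cultures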; conditions: S. cerevisiae rad52 mutant growth inhibition, active compounds read high
In short: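 Vehicle-treated cultures served as the reference for growth inhibition of compound-exposed yeast bearing a DNA repair mutation.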

[12] = NCI Yeast Anticancer Drug Screen. Data for the wt1 strain (AID 149);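 further: 0% = growth of vehicle-treated wt1 cultures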; conditions: S. cerevisiae wt1 strain (SPY 50644) growth inhibition, active compounds read high
In short: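 The wt1 strain was treated with compounds, and growth was compared with vehicle-treated cultures to give inhibition.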

[13] = NCI Yeast Anticancer Drug Screen. Data for the rad50EPP+ strain (AID 151);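 further: 0% = growth of vehicle-treated control cultures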; conditions: S. cerevisiae rad50 mutant strain, active compounds read high
In short: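 In this screen, rad50EPP+ yeast were exposed to compounds. Growth inhibition was scored against vehicle-treated controls.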

[14] = NCI Yeast Anticancer Drug Screen. Data for the mgt1 strain (AID 153); conditions: S. cerevisiae mgt1 mutant growth inhibition, active compounds read high
In short: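 mgt1 strain exposed; growth vs vehicle control recorded as inhibition.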

[15] = NCI Yeast Anticancer Drug Screen. Data for the rad50 strain (AID 155);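 further: 0% = growth of vehicle-only cultures of the same strain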; conditions: S. cerevisiae rad50 strain growth inhibition, active compounds read high
In short: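 Cells are treated with compound, grown, and their growth is then scored against vehicle-only cultures of the same repair-deficient yeast strain.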

[16] = NCI Yeast Anticancer Drug Screen. Data for the mlh1 strain (AID 171);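 further: 0% = growth of vehicle-treated control cultures of the same strain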; conditions: S. cerevisiae mlh1 strain growth inhibition, active compounds read high
In short: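 Vehicle-normalised growth inhibition of a repair- or checkpoint-altered yeast strain following compound treatment.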

[17] = at 5.0 µM (retest, dose inferred, filed as 0.5)
[18] = at 50.0 µM (retest, dose inferred, filed as 5.0)

Measured: growth inhibition

O=C1C=C(Cl)C(=O)C(c2ccc(Cl)cc2)=C1
active: [1]; at 33.0 µM 98% | [1]; [18] 99% | [1]; at 50.0 µM 92.5% | [1]; at 100.0 µM 97% | [2]; at 33.0 µM 95% | [2]; at 100.0 µM 96% | [3]; [18] 95% | [3]; at 50.0 µM 93.5% | [4]; at 33.0 µM 98% | [4]; at 100.0 µM 96% | [5]; [18] 98% | [5]; at 50.0 µM 90.8% | [6]; at 33.0 µM 98% | [6]; [18] 98% | [6]; at 50.0 µM 91.8% | [6]; at 100.0 µM 94% | [7]; at 33.0 µM 94% | [7]; at 100.0 µM 96% | [8]; at 33.0 µM 98% | [8]; at 100.0 µM 96% | [9]; [18] 97% | [9]; at 50.0 µM 91.6% | [10]; at 33.0 µM 96% | [10]; at 100.0 µM 97%
inactive: [1]; [17] 21% | [1]; at 11.0 µM 67% | [2]; at 1.2 µM 11% | [2]; at 3.7 µM 23% | [2]; at 11.0 µM 42% | [3]; [17] 17% | [4]; at 1.2 µM 31% | [4]; at 3.7 µM 32% | [4]; at 11.0 µM 69% | [5]; [17] 24% | [6]; at 1.2 µM 5% | [6]; at 3.7 µM 20% | [6]; [17] 6% | [6]; at 11.0 µM 62% | [7]; at 1.2 µM -27% | [7]; at 3.7 µM -9% | [7]; at 11.0 µM 13% | [8]; at 1.2 µM 18% | [8]; at 3.7 µM 37% | [8]; at 11.0 µM 66% | [9]; [17] 39% | [10]; at 1.2 µM 16% | [10]; at 3.7 µM -4% | [10]; at 11.0 µM 53%

O=C(O)CCCC1CCCc2c1ccc1ccccc21 (centres undefined)
active: [11]; at 33.0 µM 74% | [11]; at 100.0 µM 99% | [12]; at 100.0 µM 99% | [13]; at 100.0 µM 81% | [14]; at 100.0 µM 99% | [15]; [18] 89% | [15]; at 50.0 µM 88% | [15]; at 100.0 µM 99% | [1]; [18] 95% | [1]; at 50.0 µM 83.6% | [1]; at 100.0 µM 99% | [2]; at 100.0 µM 99% | [3]; [18] 86% | [3]; at 50.0 µM 94.3% | [4]; at 33.0 µM 74% | [4]; at 100.0 µM 99% | [5]; [18] 96% | [5]; at 50.0 µM 90.2% | [6]; [18] 85% | [6]; at 50.0 µM 89% | [6]; at 100.0 µM 99% | [7]; at 100.0 µM 99% | [16]; at 100.0 µM 99% | [9]; [18] 91% | [9]; at 50.0 µM 91.2% | [10]; at 100.0 µM 98%
inactive: [11]; at 1.2 µM -2% | [11]; at 3.7 µM 1% | [11]; at 11.0 µM 11% | [12]; at 1.2 µM -3% | [12]; at 3.7 µM 2% | [12]; at 11.0 µM 2% | [12]; at 33.0 µM 38% | [13]; at 1.2 µM 3% | [13]; at 3.7 µM 8% | [13]; at 11.0 µM 29% | [13]; at 33.0 µM 59% | [14]; at 1.2 µM -4% | [14]; at 3.7 µM -3% | [14]; at 11.0 µM 4% | [14]; at 33.0 µM 59% | [15]; at 1.2 µM -2% | [15]; at 3.7 µM 0% | [15]; [17] 6% | [15]; at 11.0 µM 8% | [15]; at 33.0 µM 58% | [1]; at 1.2 µM -2% | [1]; at 3.7 µM -4% | [1]; [17] 10% | [1]; at 11.0 µM 4% | [1]; at 33.0 µM 47% | [2]; at 1.2 µM 3% | [2]; at 3.7 µM 7% | [2]; at 11.0 µM 13% | [2]; at 33.0 µM 51% | [3]; [17] 13% | [4]; at 1.2 µM 1% | [4]; at 3.7 µM -4% | [4]; at 11.0 µM 13% | [5]; [17] 5% | [6]; at 1.2 µM -4% | [6]; at 3.7 µM -6% | [6]; [17] 2% | [6]; at 11.0 µM 6% | [6]; at 33.0 µM 61% | [7]; at 1.2 µM -1% | [7]; at 3.7 µM 1% | [7]; at 11.0 µM 7% | [7]; at 33.0 µM 57% | [16]; at 1.2 µM -3% | [16]; at 3.7 µM -1% | [16]; at 11.0 µM 4% | [16]; at 33.0 µM 60% | [9]; [17] 4% | [10]; at 1.2 µM -2% | [10]; at 3.7 µM -2% | [10]; at 11.0 µM 2% | [10]; at 33.0 µM 58%

C[C](C)(C)[Ge]([O][Ge]([c]1ccccc1)[c]1ccccc1)([O][Ge]([c]1ccccc1)[c]1ccccc1)[C](C)(C)C
inactive: [11]; at 1.2 µM 1% | [11]; at 3.7 µM 15% | [11]; at 11.0 µM 53% | [12]; at 1.2 µM -3% | [12]; at 3.7 µM 5% | [12]; at 11.0 µM 42% | [12]; at 33.0 µM 68% | [13]; at 1.2 µM 0% | [13]; at 3.7 µM 5% | [13]; at 11.0 µM 5% | [13]; at 33.0 µM 1% | [13]; at 100.0 µM -3% | [14]; at 1.2 µM -2% | [14]; at 3.7 µM 3% | [14]; at 11.0 µM 44% | [14]; at 33.0 µM 67% | [14]; at 100.0 µM 62% | [15]; at 1.2 µM -1% | [15]; at 3.7 µM 6% | [15]; [17] 12% | [15]; at 11.0 µM 42% | [15]; at 33.0 µM 63% | [15]; [18] 63% | [1]; at 1.2 µM 4% | [1]; at 3.7 µM 21% | [1]; [17] 29% | [1]; at 11.0 µM 60% | [1]; at 50.0 µM 65.8% | [2]; at 1.2 µM -4% | [2]; at 3.7 µM 1% | [2]; at 11.0 µM 23% | [2]; at 33.0 µM 46% | [2]; at 100.0 µM 57% | [3]; [17] 19% | [3]; at 50.0 µM 61.6% | [4]; at 1.2 µM 4% | [4]; at 3.7 µM 18% | [4]; at 11.0 µM 55% | [5]; [17] 26% | [5]; at 50.0 µM 67.8% | [6]; at 1.2 µM -4% | [6]; at 3.7 µM 4% | [6]; [17] 9% | [6]; at 11.0 µM 53% | [16]; at 1.2 µM 0% | [16]; at 3.7 µM 9% | [16]; at 11.0 µM 49% | [16]; at 33.0 µM 66% | [16]; at 100.0 µM 68% | [8]; at 1.2 µM 8% | [8]; at 3.7 µM 27% | [9]; [17] 48% | [10]; at 1.2 µM 4% | [10]; at 3.7 µM 20% | [10]; at 11.0 µM 56%
active: [11]; at 33.0 µM 74% | [11]; at 100.0 µM 78% | [12]; at 100.0 µM 75% | [15]; at 50.0 µM 71.9% | [15]; at 100.0 µM 71% | [1]; at 33.0 µM 80% | [1]; [18] 75% | [1]; at 100.0 µM 79% | [3]; [18] 80% | [4]; at 33.0 µM 74% | [4]; at 100.0 µM 81% | [5]; [18] 82% | [6]; at 33.0 µM 77% | [6]; [18] 79% | [6]; at 50.0 µM 76.7% | [6]; at 100.0 µM 79% | [8]; at 11.0 µM 71% | [8]; at 33.0 µM 78% | [8]; at 100.0 µM 76% | [9]; [18] 90% | [9]; at 50.0 µM 75.9% | [10]; at 33.0 µM 73% | [10]; at 100.0 µM 74%
